Assay results reported in PubChem BioAssay AID686978 (National Center for Advancing Translational Sciences (NCATS), 2013).
Out of some 420,000 compounds screened, about 64,000 (15%) were called active. Another 27% or so got no clear call; they are omitted. Calls come from the whole dose curve; as a rule, active = well fitted inhibition curve with a large enough effect; inconclusive = small, poorly fitted or top-dose-only effect; inactive = flat fitted curve, though single readings scatter. A selection follows.

assay: qHTS for Inhibitors of human tyrosyl-DNA phosphodiesterase 1 (TDP1): qHTS in cells in absence of CPT; details: DT40 Tdp1-/- hTDP1 cells, no CPT, ATP luminescence, 48 h; activity change, negative = growth inhibition: at 46.2 µM (top of the series); note: nearly all actives have a fitted effect of over 55% in size
Method in brief: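 Luminescent ATP content (CellTiter-Glo) served as the growth readout. Knockout chicken DT40 cells expressing human TDP1 were exposed to compounds without camptothecin for a minimum 48 hr at 37 °C.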
% is set by controls: 0 for no effect and ±100 for the full control effect; potency is the fitted concentration of half-maximal effect.

Compound | activity change, negative = growth inhibition | Potency
CC(C)(C)NC(=O)COC(=O)c1cc(Cl)ccc1[N+](=O)[O-] | -16.1% (inactive) | 
COc1cc(/C=C(\C#N)c2nc3ccccc3[nH]2)ccc1O |  | 23.1 µM (active)
Cc1ccc2[nH]c(=O)c(CN(C)S(=O)(=O)c3cccc4nonc34)cc2c1 | 4.78% (inactive) | 
COc1cc(CN2CCC(n3nccc3NC(=O)CCCc3ccccc3)CC2)ccc1O | 1.27% (inactive) | 
Cc1cc(C(F)(F)F)nn1-c1nc(-c2ccco2)cc(C(F)(F)F)n1 | -10.8% (inactive) | 
CCc1nn(CCCC(=O)NCc2ccccc2OC)c(=O)c2cc3occc3n12 | -8.88% (inactive) | 
COCCCNC(=O)Cn1c(=O)n(Cc2ccccc2Cl)c(=O)c2cc(OC)c(OC)cc21 | -12.9% (inactive) | 
COc1ccc(-n2c(SCC(=O)Nc3ccc(Cl)c(C)c3)nc3n[nH]c(C)c3c2=N)cc1 |  | 9.2 µM (active)
N#CCc1ccc(NC(=O)c2ccccc2C(=O)Nc2ccc(CC#N)cc2)cc1 | -5.04% (inactive) | 
CCCCN(CC)C(=S)Nc1ccc2nc3n(c(=O)c2c1)CCCCC3 | -23.6% (inactive) | 
C/C(Cn1nnc2ccccc21)=N\OC(=O)c1cc(F)c(F)cc1Cl | 29.1% (inactive) | 
CN1CCN(c2ccc(S(=O)(=O)N3CCCCC3)cc2NC(=O)Cc2ccccc2F)CC1 |  | inactive
CNC(=O)c1ccsc1NC(=O)c1ccc(S(=O)(=O)N2CCc3ccccc32)cc1 |  | 18.4 µM (active)
CC1(C(=O)NS(=O)(=O)c2cccc(F)c2)CCN1C(=O)c1cccc2ccccc12 (stereo not drawn) | -0.531% (inactive) | 
COc1ccc(NC(=O)C(CC(C)C)NC(=O)C2CCC(C)CC2)cc1 (stereo not drawn) | -27.2% (inactive) | 
COCCN1C(=O)C(=O)/C(=C(/O)c2ccc(S(=O)(=O)N3CCCCC3)cc2)C1c1ccc(OC)c(OC)c1 (stereo not drawn) | 1.45% (inactive) | 
Cc1nc(Nc2ccccc2F)c2nnn(Cc3ccccc3Cl)c2n1 | -1.73% (inactive) | 
COc1ccc(C(=O)NCCNc2ccc([N+](=O)[O-])cn2)cc1 | 9.53% (inactive) | 
CC(=O)NC(CC(=O)Nc1cccc(S(=O)(=O)N2CCCC2)c1)c1ccccc1 (stereo not drawn) | -1.79% (inactive) | 
Cc1ccc2c(c1)N(CC(=O)N1CCC(O)CC1)C(=O)CO2 | 8.57% (inactive) | 
O=C(O)c1ccc(NC(=O)c2cccs2)cc1 | -12.3% (inactive) | 
Nc1nc(SCC(=O)N2CCN(S(=O)(=O)c3ccc(Cl)cc3)CC2)n[nH]1 | 19.5% (inactive) | 
CCOc1cc2ccccc2cc1C(=O)Nc1ccccn1 | -22.9% (inactive) | 

Compound | activity change, negative = growth inhibition | Potency
CCN(CC(=O)Nc1c(F)cccc1F)C(=O)c1ccc(S(=O)(=O)N2CCCCC2)cc1 | -20.4% (inactive) | 
COC(=O)[C@H](Cc1ccccc1)NC(=O)Nc1ccc(S(N)(=O)=O)cc1 | 0.589% (inactive) | 
Cc1csc2nc(O)c(C(=O)NCCN3CCOCC3)c(=O)n12 | -6.85% (inactive) | 
CCN(C(=O)CSc1nnnn1-c1ccc(OC)cc1)C1CCS(=O)(=O)C1 (stereo not drawn) | 7.66% (inactive) | 
Cc1ccc(NC(=O)CCN2C(=O)c3ccccc3C2=O)cc1C | 3.57% (inactive) | 
C[C@@H]1ON(C)[C@H]2C[C@H]3c4cc(N5CCN(C)CC5)ccc4CCN3C(=O)[C@@H]12 | 0.647% (inactive) | 
COCC(=O)N1CCC2(CCCN(c3ccccc3)C2)CC1 | -15.7% (inactive) | 
COC(=O)c1ccc(CNC(=O)C2CCC(=O)N(Cc3cccc(F)c3)C2)cc1 (stereo not drawn) | 5.12% (inactive) | 
CN(CC(=O)NNC(=O)CNC(=O)c1ccccc1Cl)S(=O)(=O)c1ccc(Cl)cc1 | -14.8% (inactive) | 
Cc1cc(C)c(NC(=O)CN2CCCCCC2)c(C)c1 | 20.9% (inactive) | 
COC(=O)C1=C(C(=O)c2ccc(C)cc2)C(c2ccccc2)n2nnnc2N1 (stereo not drawn) | -11.2% (inactive) | 
COc1ccc(NC(=O)CSCc2ccc([N+](=O)[O-])cc2)cc1OC | -29.2% (inactive) | 
CSCCC(NS(=O)(=O)c1ccc(C)cc1)C(=O)NCCc1c[nH]c2ccccc12 (stereo not drawn) | -29.1% (inactive) | 
COc1cccc(-n2cc3c(c2-c2ccccc2)c(=O)n(C)c(=O)n3C)c1 |  | 11.6 µM (active)
COc1ccc(NC(=S)Nc2ccc(S(N)(=O)=O)cc2)c(C)c1 | -13.9% (inactive) | 
CC(CCc1ccccc1)NC(=O)c1ccc(Br)o1 (stereo not drawn) | -26.8% (inactive) | 
CC(C)CNC(=S)NNC(=O)c1ccccc1OC(F)F | -12.1% (inactive) | 
C=CCn1c2ccccc2c2nnc(SC(CC)C(=O)Nc3nc(C)c(C(=O)OCC)s3)nc21 (stereo not drawn) |  | 8.2 µM (active)
COC(=O)C1=C(O)/C(=C/c2ccc(OCC(=O)Nc3ccccc3)cc2)N=C1C | -2.77% (inactive) | 
Cn1c(=O)cc(OCC(=O)N2CCN(c3ccccc3)CC2)c2ccccc21 | 1.19% (inactive) | 
CC1CCN(C(NC(=O)c2ccco2)C(=O)c2ccccc2)CC1 (stereo not drawn) | -16.8% (inactive) | 
CCOC(=O)C1(Cc2ccc(O)cc2)NC(c2ccccc2F)C2C(=O)N(C)C(=O)C21 (stereo not drawn) |  | 20.6 µM (active)
COC(=O)c1cc(NC(=O)CN2CCN(C(C)=O)CC2)cc(C(=O)OC)c1 | -5.06% (inactive) | 

Compound | activity change, negative = growth inhibition | Potency
Cc1cnc(NC(=O)C2CCCC2)s1 | -8.92% (inactive) | 
CCCOCC(O)CC(CC)C(=O)NNC(=S)Nc1ccccc1 (stereo not drawn) | -4.64% (inactive) | 
COC(C/C=C/C(=O)[C@@H](C)OCc1ccccc1)OC |  | 18.4 µM (active)
COc1cc(CCC(=O)N2CCN(c3ccccc3Cl)CC2)cc(OC)c1OC |  | 11.6 µM (active)
CC(=O)C1=C(C)NC(=O)NC1c1cc(Br)ccc1OCC#N (stereo not drawn) | 1.02% (inactive) | 
CC(=O)N1CCCc2ccc(NS(=O)(=O)c3ccc(F)cc3F)cc21 | -14.1% (inactive) | 
CCN(CC)C(=O)CSc1nc2ccccc2o1 | 1.48% (inactive) | 
CC(C)c1ccc(NC(=O)Cn2nnc(C(=O)NCCc3ccccc3)c2N)cc1 | 5.52% (inactive) | 
N/C(=N\OS(=O)(=O)c1cccc([N+](=O)[O-])c1)c1ccncc1 | -5.45% (inactive) | 
CCOc1ccccc1N(CC)C(=O)c1cc2ccc3cccnc3c2[nH]1 |  | 5.8 µM (active)
CN1CCN(C(=O)C2=C[C@H](c3ccc4c(c3)OCO4)C[C@H](OCc3ccc(CO)cc3)O2)CC1 | -15.1% (inactive) | 
COc1ccc(-n2c(SCC(=O)OC(C)C)nnc2-c2ccccn2)cc1 | -10.1% (inactive) | 
COc1ccc(NC(=O)CCC(=O)Nc2nnc(C3CCCCC3)s2)cc1 | -8.09% (inactive) | 
CC(=O)c1sc(NC(=O)CCN2C(=O)C3CC=CCC3C2=O)nc1-c1ccccc1 (stereo not drawn) | 0.639% (inactive) | 
COc1ccc(S(=O)(=O)N2CCOCC2)cc1NC(=O)CSc1ncnc2ccccc12 | 22.5% (inactive) | 
O=C(NCC(O)c1nc2ccccc2[nH]1)c1ccc(Br)cc1 (stereo not drawn) | -3.34% (inactive) | 
CCOC(=O)c1c(C)[nH]c2c1-c1ccccc1C(=O)C2=O |  | 0.651 µM (active)
COc1cc(/C=C/C(=O)O)cc(S(=O)(=O)Nc2ccccc2SC)c1OC | -12.2% (inactive) | 
CCOC(=O)N1CCN(C(=O)COC(=O)c2cccc(S(C)(=O)=O)c2)CC1 | -11.6% (inactive) | 
O=S(=O)(Cc1cc(Sc2ccccc2)nc(-c2ccccc2)n1)c1ccccc1 |  | 23.1 µM (active)
CCS(=O)(=O)N1CCC(N2CCN(c3ccccc3)CC2)CC1 | -2.72% (inactive) | 
Cc1ccc2nc(C)cc(N/N=C/c3ccc(F)cc3)c2c1 | -17.5% (inactive) | 
